Records with an inconclusive call do not appear. Active and inactive are the calls of the source. The calls were made as follows, unless noted: active = hit-call score of the fitted dose curve at least 0.9, where 1 is the maximum; inactive = score below 0.9.

As a reminder, the AC50 is the concentration giving half of the maximal activity seen.

Assay [1] can be described thus: ATG_PBREM_CIS: Attagene CIS-FACTORIAL HepG2 Assay for human Phenobarbital-responsive Enhancer Module (PBREM) (AID 2282955). Conditions: HepG2 PBREM cis-reporter, Attagene multiplexed transcription; actives raise or lower the signal. Put shortly:
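HepG2 cells transiently transfected with multiple cis-regulated reporter units measure endogenous transcription factor activity; 24 h compound exposure. Reporter mRNA quantified by RT-PCR, fluorescent labelling, HpaI digestion and capillary electrophoresis; bidirectional fit versus DMSO.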

The target of assay [2] is Paired box protein Pax-6 (Homo sapiens) (UniProt P26367). As to the kind of experiment: ATG_Pax6_CIS: Attagene CIS-FACTORIAL HepG2 Assay for human Paired Box 6 (PAX6) (AID 2282956). Conditions: HepG2 CIS-FACTORIAL PAX6 reporter transcription, RNA readout; actives raise or lower the signal. An outline of the steps: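 Read-out is reporter transcript level, measured by RT-PCR with fluorescent primer extension and capillary electrophoresis after 24 h dosing of transfected HepG2 cells. Activity in either direction fitted relative to DMSO control.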
Paired box protein Pax-6 (Homo sapiens), sequence (P26367 whole entry, looked up): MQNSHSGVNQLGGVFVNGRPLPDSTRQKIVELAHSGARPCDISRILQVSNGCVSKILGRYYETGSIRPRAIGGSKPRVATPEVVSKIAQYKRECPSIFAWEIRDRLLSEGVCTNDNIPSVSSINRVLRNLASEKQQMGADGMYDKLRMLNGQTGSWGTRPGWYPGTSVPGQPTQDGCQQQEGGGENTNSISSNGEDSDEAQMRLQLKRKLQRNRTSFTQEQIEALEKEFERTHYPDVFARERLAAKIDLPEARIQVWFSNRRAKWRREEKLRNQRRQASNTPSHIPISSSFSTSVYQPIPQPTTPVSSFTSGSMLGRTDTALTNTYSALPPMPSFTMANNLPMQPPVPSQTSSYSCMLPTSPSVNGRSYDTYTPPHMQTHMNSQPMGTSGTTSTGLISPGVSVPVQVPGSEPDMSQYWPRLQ

A short description of assay [3]: ATG_PXRE_CIS: Attagene CIS-FACTORIAL HepG2 Assay for human Pregnane X Receptor Element (PXRE) (AID 2282957). Conditions: HepG2 Attagene CIS-FACTORIAL PXRE reporter, mRNA; actives raise or lower the signal. Put shortly:
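Bidirectional activity, baselined to DMSO, derived from reporter mRNA fluorescence (RT-PCR plus capillary electrophoresis) in HepG2 cells bearing cis-promoter reporter units, 24 h exposure.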

The nature of assay [4]: ATG_Sox_CIS: Attagene CIS-FACTORIAL HepG2 Assay for human SRY-box transcription factor (SOX) (AID 2282960). As to conditions: HepG2 Attagene cis-factorial SOX reporter, mRNA; actives raise or lower the signal. An outline of the steps: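 HepG2 cells transiently transfected with multiple cis-regulated reporter units, then dosed for 24 h. Reporter mRNA quantified by RT-PCR, fluorescent labelling, HpaI digestion and capillary electrophoresis; bidirectional fit versus DMSO.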

Assay [5] addresses Transcription factor Sp1 (Homo sapiens) (UniProt P08047). Kind of assay: ATG_Sp1_CIS: Attagene CIS-FACTORIAL HepG2 Assay for human Specificity Protein 1 (Sp1) (AID 2282961). As to conditions: HepG2 Sp1 cis-reporter transcription, actives raise or lower the signal. Put shortly: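 HepG2 cells transiently transfected with multiplexed cis-regulated reporter constructs, chemical exposure 24 h. Reporter mRNA quantified by RT-PCR with capillary electrophoresis; bidirectional fit relative to DMSO.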

A short description of assay [6]: ATG_SREBP_CIS: Attagene CIS-FACTORIAL HepG2 Assay for human Sterol Regulatory Element Binding (SREBP) (AID 2282962). Conditions: HepG2 Attagene cis-factorial SREBP reporter, mRNA; actives raise or lower the signal. An outline of the steps:
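Endogenous SREBP activity read as cis-element-driven reporter transcript in transiently transfected HepG2, 24 h post-dosing; quantified via RT-PCR plus capillary electrophoresis of fluorescent fragments. Gain or loss of signal fitted relative to DMSO baseline.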

Assay [7] concerns the target Signal transducer and activator of transcription 3 (Homo sapiens) (UniProt P40763). As to the kind of experiment: ATG_STAT3_CIS: Attagene CIS-FACTORIAL HepG2 Assay for human Signal Transducer and Activator of Transcription 3 (STAT3) (AID 2282963). As to conditions: HepG2, Attagene cis-factorial STAT3 reporter transcription; actives raise or lower the signal. An outline of the steps: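 Cis-factorial format: endogenous transcription factors in HepG2 drive transfected reporter units. After 24 h treatment, reporter RNA was reverse-transcribed, amplified, FAM-labelled and HpaI-digested before CE analysis; activity scored in both directions against DMSO.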

Assay [8] is described as follows: ATG_TA_CIS: Attagene CIS-FACTORIAL HepG2 Assay for human TA Basal Promoter (AID 2282964). As to conditions: HepG2 Attagene CIS-factorial TA basal promoter reporter; actives raise or lower the signal. An outline of the steps:
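HepG2 cells transiently transfected with multiple reporter units under cis promoter elements, reporting endogenous transcription factor activity; this endpoint tracks the TA basal promoter as background control. Reporter mRNA after 24 h dosing measured by RT-PCR/capillary electrophoresis; bidirectional fits versus DMSO.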

Assay [9] in a line: ATG_TCF_b_cat_CIS: Attagene CIS-FACTORIAL HepG2 Assay for human T-Cell-Factor with beta-catenin (TCF/b-cat) (AID 2282965). As to conditions: HepG2 TCF/beta-catenin cis-reporter transcription, actives raise or lower the signal. Put shortly: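 Endogenous TCF/LEF activity read as reporter transcript level via RT-PCR and capillary electrophoresis fluorescence in transfected HepG2, 24 h exposure; gain or loss of signal fitted against DMSO controls.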

Assay [10] in a line: ATG_TAL_CIS: Attagene CIS-FACTORIAL HepG2 Assay for human TAL Basal Promoter (AID 2282966).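 Also: background control endpoint measuring basal TAL promoter reporter mRNA not a specific factor.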 As to conditions: HepG2 Attagene cis-factorial TAL promoter reporter; actives raise or lower the signal. Put shortly: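 Human hepatoma HepG2 cells, transfected with promoter-regulated reporter units, were treated 24 h. Reporter transcript levels, measured through RT-PCR and capillary electrophoresis, were fitted for gain or loss relative to DMSO.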

Assay [11] in a line: ATG_TGFb_CIS: Attagene CIS-FACTORIAL HepG2 Assay for human Transforming Growth Factor (TGF) (AID 2282967). Conditions: HepG2 Attagene CIS TGFb reporter, mRNA transcription; actives raise or lower the signal. Put shortly:
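HepG2 cells transiently transfected with cis-promoter-driven multiple reporter units measure endogenous TF activity; reporter mRNA quantified at 24 h by RT-PCR, FAM labeling, HpaI digestion and capillary electrophoresis. Bidirectional fit vs DMSO.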

Assay [12] has as its target Nuclear receptor subfamily 1 group I member 3 (Homo sapiens) (UniProt Q14994). As to the kind of experiment: ATG_CAR_TRANS: Attagene TRANS-FACTORIAL HepG2 Assay for human Constitutive Androstane Receptor (CAR) (AID 2282969; active = hit-call score of the fitted dose curve at least 0.9, where 1 is the maximum;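 also: activators raise reporter mRNA above DMSO so AC50 marks induction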). As to conditions: HepG2 Attagene TRANS-FACTORIAL CAR reporter. An outline of the steps: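 Signal is reporter mRNA induction relative to DMSO, measured 24 h after dosing by RT-PCR with fluorescent primer extension and capillary electrophoresis. Human HepG2 liver cells carried transiently transfected chimeric NR-Gal4/GAL4-UAS reporter constructs.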

Assay [13] deals with Estrogen receptor (Homo sapiens) (UniProt P03372). As to the kind of experiment: ATG_ERa_TRANS: Attagene TRANS-FACTORIAL HepG2 Assay for human Estrogen Receptor alpha (ERa) (AID 2282970; active = hit-call score of the fitted dose curve at least 0.9, where 1 is the maximum). Conditions: HepG2 Attagene TRANS ERa GAL4 reporter, mRNA. An outline of the steps: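 Signal derives from fluorescence of labelled reporter PCR fragments separated by capillary electrophoresis. HepG2 cells transiently carrying multiple GAL4-UAS reporter units were treated 24 hours, and induction above DMSO baseline was fitted as activity.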
Estrogen receptor (Homo sapiens), sequence (P03372 whole entry, looked up, the tested form may be a part): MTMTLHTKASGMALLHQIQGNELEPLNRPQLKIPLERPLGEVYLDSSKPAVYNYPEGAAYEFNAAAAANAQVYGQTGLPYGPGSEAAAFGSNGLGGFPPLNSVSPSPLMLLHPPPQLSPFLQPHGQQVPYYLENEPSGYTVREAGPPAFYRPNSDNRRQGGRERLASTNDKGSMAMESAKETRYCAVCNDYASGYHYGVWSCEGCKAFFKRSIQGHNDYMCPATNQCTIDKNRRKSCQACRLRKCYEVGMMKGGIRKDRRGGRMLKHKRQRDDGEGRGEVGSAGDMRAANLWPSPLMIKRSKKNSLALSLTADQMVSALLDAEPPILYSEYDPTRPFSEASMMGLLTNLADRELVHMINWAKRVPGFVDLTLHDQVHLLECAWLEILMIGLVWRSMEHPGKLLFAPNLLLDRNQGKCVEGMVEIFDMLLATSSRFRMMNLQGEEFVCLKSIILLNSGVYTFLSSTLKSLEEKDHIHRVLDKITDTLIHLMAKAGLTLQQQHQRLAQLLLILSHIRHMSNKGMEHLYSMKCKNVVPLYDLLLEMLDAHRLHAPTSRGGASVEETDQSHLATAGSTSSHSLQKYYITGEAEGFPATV

Assay [14] has as its target Steroid hormone receptor ERR1 (Homo sapiens) (UniProt P11474). As to the kind of experiment: ATG_ERRa_TRANS: Attagene TRANS-FACTORIAL HepG2 Assay for human Estrogen-Related Receptor alpha (ERRa) (AID 2282971; active = hit-call score of the fitted dose curve at least 0.9, where 1 is the maximum). Conditions: HepG2 Attagene TRANS reporter, ERRa transactivation. An outline of the steps:
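Signal gain relative to DMSO for an ERRa-Gal4 chimeric receptor, read as reporter mRNA by RT-PCR/capillary electrophoresis. Human HepG2 liver cells, transient multiplex reporter transfection, 24 h chemical exposure.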

Assay [15] in a line: ATG_M_19_TRANS: Attagene TRANS-FACTORIAL HepG2 Assay for M19 Transcription Factor (Internal Marker) (AID 2282974; active = hit-call score of the fitted dose curve at least 0.9, where 1 is the maximum). Conditions: HepG2 Attagene TRANS-FACTORIAL M19 internal marker reporter. An outline of the steps:
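HepG2 transiently transfected with GAL4-UAS multiplex reporter constructs, exposed 24 h; reporter RNA quantified by RT-PCR, 6-FAM labeling, HpaI digestion and capillary electrophoresis; internal background marker fitted upward versus DMSO.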

The nature of assay [16]: ATG_RORE_CIS: Attagene CIS-FACTORIAL HepG2 Assay for human RAR-related Orphan Receptor Element (RORE) (AID 2282959). As to conditions: HepG2 Attagene cis-factorial RORE reporter, mRNA; actives raise or lower the signal. An outline of the steps:
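HepG2 cells carrying transiently transfected cis-regulated reporter units; RORE-driven reporter mRNA quantified 24 h post-dosing by RT-PCR, 6-FAM primer extension, HpaI digestion and capillary electrophoresis. Bidirectional fit versus DMSO.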

Assay [17] concerns the target X-box-binding protein 1 (Homo sapiens) (UniProt P17861). As to the kind of experiment: ATG_Xbp1_CIS: Attagene CIS-FACTORIAL HepG2 Assay for human X-box Binding Protein 1 (XBP1) (AID 2282972). As to conditions: HepG2 XBP1 cis-element reporter, Attagene multiplex; actives raise or lower the signal. An outline of the steps: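 Reporter transcripts were quantified by RT-PCR with fluorescent primer extension and capillary electrophoresis after 24 h chemical exposure. Cells: transiently transfected HepG2 carrying cis-regulated reporter constructs; data fitted bidirectionally relative to DMSO.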

Assay [18] in a line: ATG_VDRE_CIS: Attagene CIS-FACTORIAL HepG2 Assay for human Vitamin D Receptor Element (VDRE) (AID 2282968). As to conditions: HepG2 VDRE cis-reporter transcription, actives raise or lower the signal. An outline of the steps:
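Measures endogenous factor activity through cis-element-driven reporter transcripts in transiently transfected HepG2. Cells are treated 24 h; reporter mRNA is quantified by RT-PCR and capillary electrophoresis; fitting is bidirectional.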

Assay [19] can be described thus: ATG_GAL4_TRANS: Attagene TRANS-FACTORIAL HepG2 Assay for GAL4 (Internal Marker) (AID 2282976; active = hit-call score of the fitted dose curve at least 0.9, where 1 is the maximum). Conditions: HepG2 Attagene TRANS GAL4 internal marker reporter. Put shortly:
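Liver HepG2 line bearing multiplexed GAL4-UAS reporter constructs; 24 h chemical treatment. Transcripts were quantified as fluorescent fragments on capillary electrophoresis after RT-PCR and HpaI cut, with activity fitted upward from DMSO.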

Transcription factor Sp1 (Homo sapiens), sequence (P08047 whole entry, looked up): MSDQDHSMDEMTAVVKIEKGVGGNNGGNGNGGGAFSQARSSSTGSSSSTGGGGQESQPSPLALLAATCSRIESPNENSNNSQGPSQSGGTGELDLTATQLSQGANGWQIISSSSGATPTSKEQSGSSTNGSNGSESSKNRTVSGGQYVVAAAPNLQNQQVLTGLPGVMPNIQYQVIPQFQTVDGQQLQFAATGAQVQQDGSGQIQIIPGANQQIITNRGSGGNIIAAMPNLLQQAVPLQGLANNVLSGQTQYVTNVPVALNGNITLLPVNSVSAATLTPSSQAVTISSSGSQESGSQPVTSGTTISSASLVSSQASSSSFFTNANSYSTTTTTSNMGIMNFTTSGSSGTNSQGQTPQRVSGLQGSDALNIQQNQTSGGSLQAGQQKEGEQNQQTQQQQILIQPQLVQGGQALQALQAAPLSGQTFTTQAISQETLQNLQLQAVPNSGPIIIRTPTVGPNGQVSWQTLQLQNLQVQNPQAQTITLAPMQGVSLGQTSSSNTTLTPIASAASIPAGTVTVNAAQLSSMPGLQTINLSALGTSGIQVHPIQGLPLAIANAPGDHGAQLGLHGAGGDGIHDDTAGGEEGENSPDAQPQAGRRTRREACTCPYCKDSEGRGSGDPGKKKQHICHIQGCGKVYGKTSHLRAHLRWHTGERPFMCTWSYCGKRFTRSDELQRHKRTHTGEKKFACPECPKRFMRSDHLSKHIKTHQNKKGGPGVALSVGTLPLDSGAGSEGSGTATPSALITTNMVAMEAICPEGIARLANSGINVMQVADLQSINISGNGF
Signal transducer and activator of transcription 3 (Homo sapiens), sequence (P40763 whole entry, looked up): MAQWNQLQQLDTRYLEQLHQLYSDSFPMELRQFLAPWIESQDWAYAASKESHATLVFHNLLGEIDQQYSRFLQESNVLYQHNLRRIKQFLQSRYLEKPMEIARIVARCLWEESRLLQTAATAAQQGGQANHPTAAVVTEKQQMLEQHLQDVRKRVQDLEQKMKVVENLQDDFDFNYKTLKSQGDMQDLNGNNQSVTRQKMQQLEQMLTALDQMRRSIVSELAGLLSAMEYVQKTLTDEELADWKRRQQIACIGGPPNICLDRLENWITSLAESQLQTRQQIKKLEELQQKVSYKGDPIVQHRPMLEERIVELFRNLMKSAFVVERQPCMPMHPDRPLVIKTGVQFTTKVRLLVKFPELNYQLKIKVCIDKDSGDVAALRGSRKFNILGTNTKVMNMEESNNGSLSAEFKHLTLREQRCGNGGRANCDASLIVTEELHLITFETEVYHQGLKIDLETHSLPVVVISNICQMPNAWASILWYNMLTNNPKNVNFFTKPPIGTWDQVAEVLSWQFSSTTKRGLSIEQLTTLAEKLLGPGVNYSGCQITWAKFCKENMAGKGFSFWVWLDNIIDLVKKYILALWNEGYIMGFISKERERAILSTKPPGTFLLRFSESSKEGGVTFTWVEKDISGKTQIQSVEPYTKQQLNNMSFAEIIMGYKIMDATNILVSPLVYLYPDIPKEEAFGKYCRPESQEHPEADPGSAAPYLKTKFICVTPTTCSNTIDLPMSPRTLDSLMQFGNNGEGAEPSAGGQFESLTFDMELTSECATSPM
X-box-binding protein 1 (Homo sapiens), sequence (P17861 whole entry, looked up): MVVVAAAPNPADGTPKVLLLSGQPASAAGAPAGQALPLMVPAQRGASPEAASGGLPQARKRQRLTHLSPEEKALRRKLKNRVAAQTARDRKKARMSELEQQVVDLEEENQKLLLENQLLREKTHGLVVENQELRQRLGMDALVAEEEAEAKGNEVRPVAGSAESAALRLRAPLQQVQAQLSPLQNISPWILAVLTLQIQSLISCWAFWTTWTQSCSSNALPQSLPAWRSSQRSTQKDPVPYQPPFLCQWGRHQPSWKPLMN
Nuclear receptor subfamily 1 group I member 3 (Homo sapiens), sequence (Q14994 whole entry, looked up, the tested form may be a part): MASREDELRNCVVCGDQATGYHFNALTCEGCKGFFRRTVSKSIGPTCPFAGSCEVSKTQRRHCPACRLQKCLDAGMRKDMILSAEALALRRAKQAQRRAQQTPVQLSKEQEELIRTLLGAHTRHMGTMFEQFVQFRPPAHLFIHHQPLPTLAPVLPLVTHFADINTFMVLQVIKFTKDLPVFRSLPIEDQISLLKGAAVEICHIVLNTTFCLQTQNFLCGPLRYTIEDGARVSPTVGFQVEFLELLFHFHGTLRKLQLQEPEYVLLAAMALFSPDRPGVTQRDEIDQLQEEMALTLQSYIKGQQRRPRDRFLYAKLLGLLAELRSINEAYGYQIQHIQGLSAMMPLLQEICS
Steroid hormone receptor ERR1 (Homo sapiens), sequence (P11474 whole entry, looked up, the tested form may be a part): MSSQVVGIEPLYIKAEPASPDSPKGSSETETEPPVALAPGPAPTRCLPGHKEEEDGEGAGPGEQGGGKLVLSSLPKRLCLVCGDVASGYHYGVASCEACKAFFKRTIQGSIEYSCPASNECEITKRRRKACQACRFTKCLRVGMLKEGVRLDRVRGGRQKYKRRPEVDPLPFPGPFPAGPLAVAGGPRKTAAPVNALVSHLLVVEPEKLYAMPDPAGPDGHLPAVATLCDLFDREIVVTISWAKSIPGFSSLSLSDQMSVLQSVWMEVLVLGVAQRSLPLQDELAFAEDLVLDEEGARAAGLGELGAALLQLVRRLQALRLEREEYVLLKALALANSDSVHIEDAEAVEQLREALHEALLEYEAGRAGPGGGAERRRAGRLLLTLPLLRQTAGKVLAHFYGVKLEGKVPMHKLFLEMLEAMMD

In the case of `CCCCC1CCC(=O)O1` (centres undefined), the result in assay [1], in [2], in [4], in [5], in assay [6] and in [7] was inactive. Besides, the molecule was classed as inactive in [8], in assay [9], in assay [10], in assay [11], in assay [12] and in [13]. The call in assay [14] and in [15] was inactive. Further, the AC50 in assay [3] is 22.4 µM (active).

With `CC(C)(c1ccccc1)c1ccc(Nc2ccc(C(C)(C)c3ccccc3)cc2)cc1`, the result in assay [1], in [2], in assay [16], in assay [4], in assay [5] and in [6] was inactive. The molecule was called inactive in assay [7], in assay [9], in assay [10], in assay [11], in assay [12] and in assay [13]. For the same molecule, the result in assay [17] and in [15] was inactive. Further, in [3], the AC50 is 2.03 µM (active).

In the case of `Nc1ccc(C(=O)OCCCOC(=O)c2ccc(N)cc2)cc1`, the outcome in assay [1], in assay [2], in assay [4], in [5], in [6] and in assay [7] was inactive. In addition, the outcome in assay [9], in assay [10], in [11], in assay [13] and in assay [19] was inactive. In addition, the AC50 is 27.5 µM (active) in [3], 63.7 µM (active) in assay [8] and 48.8 µM (active) in assay [18].

Consider `CCCCCCCCC(CO)CCCCCC` (centres undefined), for which the AC50 in assay [1] was 166 µM (active); in [7], 133 µM (active). Further, the outcome in assay [2], in assay [3], in [4], in assay [5], in assay [6] and in assay [8] was inactive. Besides, the result in assay [9], in assay [10], in assay [18], in [13] and in [17] was inactive.

For the molecule `CC1=CCC(C(C)C)C=C1` (centres undefined), the outcome in assay [1], in assay [2], in assay [4], in assay [5], in assay [6] and in [7] was inactive. For the same molecule, the outcome in [8], in assay [9], in assay [10], in assay [11] and in assay [13] was inactive. Also, the AC50 in assay [3] was 3.56 µM (active).

The values above are taken from PubChem BioAssay (EPA / NIEHS).
